The nature of experiment [1]: P-glycoprotein substrates identified in KB-8-5-11 adenocarcinoma cell line, qHTS therapeutic library screen (AID 1346987). Also: nearly all actives have a fitted effect of over 65% in size. Also: potency is read from the fitted curve at half-maximal effect. In short, it runs like this:
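Luminescence from CellTiter-Glo, read 5 min after addition, quantified survival of KB-8-5-11 (P-gp-overexpressing) cells exposed to compounds for 72 h. AC50 was derived from concentration-response curves.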

The nature of experiment [2]: Natriuretic polypeptide receptor (hNpr1) antagonism - Pilot counterscreen GloSensor control cell line (AID 1347045; calls by dose curve; also: potency is read from the fitted curve at half-maximal effect). In short, it runs like this:
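Cells were first seeded and incubated overnight at 37C, then loaded with 2% GloSensor substrate for 2 h. Compounds were added for 30 min at room temperature, followed by a baseline read, 50 uM SNP and a final read after 20 min.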

The target in experiment [3] is Atrial natriuretic peptide receptor 1 (Homo sapiens) (UniProt P16066). Nature of the experiment: Natriuretic polypeptide receptor (hNpr1) antagonism - Pilot screen (AID 1347049; calls by dose curve;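 also: HEK293 cells with hNpr1 and GloSensor cGMP luciferase stimulated by 0.1 nM hNppA; agonist-evoked cGMP luminescence read 20 min after hNppA addition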; also: potency is read from the fitted curve at half-maximal effect). In short, it runs like this:
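Receptor antagonism read as cGMP-dependent luminescence in hNpr1/pGS-40F HEK293 cells: pre-read after 30 min compound exposure, post-read 20 min after hNppA agonist at 0.1 nM final, all at room temperature, protected from light; A-71915 titration as control.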

For experiment [4], the target named is Atrial natriuretic peptide receptor 2 (Homo sapiens) (UniProt P20594). Nature of the experiment: Natriuretic polypeptide receptor (hNpr2) antagonism - Pilot subtype selectivity assay (AID 1347050; calls by dose curve; also: potency is read from the fitted curve at half-maximal effect). In short, it runs like this: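 Antagonist mode: compounds (LOPAC1280, seven 1:5 dilutions) added 30 min before 1 nM hNppC stimulation of hNpr2-HEK293 cGMP-sensor cells; luminescence read before and 20 min after agonist at ambient temperature.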
Atrial natriuretic peptide receptor 2 (Homo sapiens), sequence (P20594 whole entry, looked up): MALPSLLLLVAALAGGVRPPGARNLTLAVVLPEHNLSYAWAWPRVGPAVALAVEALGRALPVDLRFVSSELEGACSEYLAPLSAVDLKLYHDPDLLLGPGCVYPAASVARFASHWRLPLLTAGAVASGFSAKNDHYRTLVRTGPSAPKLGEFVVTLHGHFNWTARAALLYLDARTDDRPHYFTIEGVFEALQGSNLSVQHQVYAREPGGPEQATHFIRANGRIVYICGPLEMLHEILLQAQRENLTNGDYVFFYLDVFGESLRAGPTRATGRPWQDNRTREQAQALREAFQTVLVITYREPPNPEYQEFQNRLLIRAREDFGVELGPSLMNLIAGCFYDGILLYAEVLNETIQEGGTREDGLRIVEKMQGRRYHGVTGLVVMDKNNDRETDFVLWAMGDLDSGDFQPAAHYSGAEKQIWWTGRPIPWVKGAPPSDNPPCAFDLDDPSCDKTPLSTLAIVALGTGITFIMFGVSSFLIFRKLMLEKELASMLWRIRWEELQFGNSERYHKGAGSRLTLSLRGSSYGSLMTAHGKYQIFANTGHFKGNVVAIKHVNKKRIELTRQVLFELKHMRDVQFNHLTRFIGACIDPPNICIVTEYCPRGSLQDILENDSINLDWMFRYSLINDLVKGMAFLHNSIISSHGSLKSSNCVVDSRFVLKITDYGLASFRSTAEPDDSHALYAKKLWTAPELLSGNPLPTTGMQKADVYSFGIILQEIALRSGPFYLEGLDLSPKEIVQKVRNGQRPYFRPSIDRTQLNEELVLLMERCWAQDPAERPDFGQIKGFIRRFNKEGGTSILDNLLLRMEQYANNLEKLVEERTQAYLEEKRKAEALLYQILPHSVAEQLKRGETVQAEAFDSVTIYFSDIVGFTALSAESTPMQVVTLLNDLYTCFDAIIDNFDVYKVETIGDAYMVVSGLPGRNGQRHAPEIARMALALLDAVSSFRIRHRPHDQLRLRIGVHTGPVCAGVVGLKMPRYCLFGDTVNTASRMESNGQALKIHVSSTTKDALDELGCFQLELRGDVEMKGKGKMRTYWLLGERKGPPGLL

The nature of experiment [5]: NS1 protein of Zika virus - qHTS assay to identify small molecule inhibitors in human HEK 293 cells (AID 1347053). Also: series mostly up to about 46 µM; nearly all actives have a fitted effect of over 55% in size. In short, it runs like this: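 Readout was TR-FRET using paired anti-NS1 antibodies after 24 h infection of HEK 293 cells with ZIKV MR766 (MOI = 0.5). Compound preceded virus by 1 h; reduced signal reflects lower NS1 expression.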
In general terms: qHTS replaces the single test concentration by a dilution series.

The target in experiment [6] is T1, Tyrosine-protein phosphatase non-receptor type substrate 1 (Homo sapiens) + Leukocyte surface antigen CD47 (Homo sapiens) (UniProt P78324+Q08722). Description: CD47-SIRPalpha protein protein interaction - LANCE assay qHTS validation (AID 1347057; active = well fitted curve in the direction sought with a large enough effect in the signal ratio, with a control signal flat, not every such curve was filed as active; the % refers to the signal ratio; also: series mostly up to about 38 µM). In short, it runs like this:
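Inhibition of soluble CD47/SIRPalpha ectodomain association by titrated compounds, measured as 665/615 nm time-resolved FRET ratio after sequential 30 min room-temperature incubations.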
For orientation: Time-resolved FRET reads energy transfer from a long-lived donor to a nearby acceptor.

Experiment [7] addresses T1, Tyrosine-protein phosphatase non-receptor type substrate 1 (Homo sapiens) + Leukocyte surface antigen CD47 (Homo sapiens). Nature of the experiment: CD47-SIRPalpha protein protein interaction - HTRF assay qHTS validation (AID 1347058; active = well fitted curve in the direction sought with a large enough effect in the signal ratio, not every such curve was filed as active; the % refers to the signal ratio; also: series mostly up to about 38 µM). The gist of the method:
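Soluble extracellular domains (6His-CD47, Avi-tag-biotinylated SIRPalpha) in PBS pH 7.4 with 0.05% IGEPAL CA-630. Compounds were preincubated 30 min at RT with CD47 and anti-His-Eu, then SIRPalpha and SAV-XL665 were added. TR-FRET 665/615 ratio.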

Experiment [8] has the same target. Nature of the experiment: CD47-SIRPalpha protein protein interaction - Alpha assay qHTS validation (AID 1347059).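 Also: bead proximity luminescence from CD47 binding SIRPalpha after compound preincubation with SIRPalpha.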 The gist of the method:
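AlphaScreen signal between CD47-His (12.5 nM) and biotin-SIRPalpha (25 nM) soluble extracellular domains, bead-captured via Ni-NTA and streptavidin. Compounds, in 7-point titrations, met SIRPalpha 30 min before CD47; PBS pH 7.4 with 0.05% IGEPAL.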

The target in experiment [9] is Parathyroid hormone/parathyroid hormone-related peptide receptor (Homo sapiens) (UniProt Q03431). Nature of the experiment: qHTS for PTHR1 Agonists: Optimization Screen against the NCGC LOPAC library (AID 1347079).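 Also: GloSensor cAMP luminescence in HEK-293 GP2 cells expressing human PTHR1 with IBMX.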 In short, it runs like this:
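HEK-293 GP2 cells, PTHR1 + GloSensor cAMP; 3000 cells/well, o/n. Luciferin + IBMX 0.5mM each (stock), 1 hr 37C. Cpd titration, 1 hr 37C. Lum after 15 min RT. Ctrl M-PTH(1-15) top 10uM.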

Experiment [10] is described as follows: qHTS for Inhibitors of the Functional Ribonucleoprotein Complex (vRNP) of Lassa (LASV) Arenavirus: LASV Primary Screen - GLuc reporter signal (AID 1347082; calls by dose curve; tested in HEK293 reporter line; also: nearly all actives have a fitted effect of over 60% in size; also: potency is read from the fitted curve at half-maximal effect).
A short description of experiment [11]: qHTS for Inhibitors of the Functional Ribonucleoprotein Complex (vRNP) of Lassa (LASV) Arenavirus: Viability assay - alamar blue signal for LASV Primary Screen (AID 1347083; calls by dose curve; tested in HEK293 reporter line; also: nearly all actives have a fitted effect of over 80% in size; also: potency is read from the fitted curve at half-maximal effect).
Experiment [12] in a line: qHTS for Inhibitors of the Functional Ribonucleoprotein Complex (vRNP) of Lymphocytic Choriomeningitis Arenaviruses (LCMV): Viability assay - alamar blue signal for LCMV Primary Screen (AID 1347085; calls by dose curve; tested in HEK293 reporter line; also: nearly all actives have a fitted effect of over 80% in size; also: potency is read from the fitted curve at half-maximal effect).
Experiment [13] deals with Nucleoprotein (Lymphocytic choriomeningitis virus (strain Armstrong)) (UniProt P09992). Nature of the experiment: qHTS for Inhibitors of the Functional Ribonucleoprotein Complex (vRNP) of Lymphocytic Choriomeningitis Arenaviruses (LCMV): LCMV Primary Screen - GLuc reporter signal (AID 1347086; calls by dose curve; also: nearly all actives have a fitted effect of over 70% in size; also: potency is read from the fitted curve at half-maximal effect).
Nucleoprotein (Lymphocytic choriomeningitis virus (strain Armstrong)), sequence (P09992 whole entry, looked up): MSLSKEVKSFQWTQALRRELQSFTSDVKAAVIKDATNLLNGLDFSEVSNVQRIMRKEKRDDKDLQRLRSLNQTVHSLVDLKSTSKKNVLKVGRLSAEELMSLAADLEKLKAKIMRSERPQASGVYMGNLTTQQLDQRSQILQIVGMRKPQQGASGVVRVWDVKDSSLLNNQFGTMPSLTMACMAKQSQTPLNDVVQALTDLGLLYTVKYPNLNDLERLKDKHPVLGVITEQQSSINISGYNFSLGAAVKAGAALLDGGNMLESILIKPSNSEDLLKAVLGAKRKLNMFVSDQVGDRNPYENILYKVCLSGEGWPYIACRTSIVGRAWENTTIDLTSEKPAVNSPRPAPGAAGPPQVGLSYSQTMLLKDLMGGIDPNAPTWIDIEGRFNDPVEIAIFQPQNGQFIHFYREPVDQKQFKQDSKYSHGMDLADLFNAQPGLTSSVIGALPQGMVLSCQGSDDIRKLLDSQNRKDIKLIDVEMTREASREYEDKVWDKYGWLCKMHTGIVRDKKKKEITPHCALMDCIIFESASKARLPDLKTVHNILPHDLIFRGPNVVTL
A short description of experiment [14]: qHTS of pediatric cancer cell lines to identify multiple opportunities for drug repurposing: Primary screen for TC32 cells (AID 1347089). Also: nearly all actives have a fitted effect of over 60% in size. Also: potency is read from the fitted curve at half-maximal effect. In short, it runs like this: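 Measured quantity: luminescence from CellTiter-Glo, reflecting metabolically active TC32 cells following 48 h of compound. Curves came straight from multi-point titrations, with 8 or 11 points in primary and 11 in confirmatory screening.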

Experiment [15] is described as follows: qHTS of pediatric cancer cell lines to identify multiple opportunities for drug repurposing: Primary screen for DAOY cells (AID 1347090). Also: nearly all actives have a fitted effect of over 55% in size. Also: potency is read from the fitted curve at half-maximal effect. In short, it runs like this: (§1)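 Cell viability, CellTiter-Glo luminescence; 500-1,000 cells/well, 8- or 11-point titration, 48 h compound exposure at 37 degrees C, 5% CO2. Controls: DMSO neutral, bortezomib 2.3 µM final as positive.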

Experiment [16] can be described thus: qHTS of pediatric cancer cell lines to identify multiple opportunities for drug repurposing: Primary screen for SJ-GBM2 cells (AID 1347091). Also: potency is read from the fitted curve at half-maximal effect. The gist of the method:
as §1

A short description of experiment [17]: qHTS of pediatric cancer cell lines to identify multiple opportunities for drug repurposing: Primary screen for A673 cells (AID 1347092). Also: nearly all actives have a fitted effect of over 45% in size. Also: potency is read from the fitted curve at half-maximal effect. In short, it runs like this: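 Cells are plated, rested 5 h, dosed by pintool, incubated 48 h, then lysed with CellTiter-Glo and read by luminescence. DMSO is the neutral control; bortezomib at 2.3 uM final is the positive control.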

Experiment [18] is described as follows: qHTS of pediatric cancer cell lines to identify multiple opportunities for drug repurposing: Primary screen for SK-N-MC cells (AID 1347093). Also: potency is read from the fitted curve at half-maximal effect. In short, it runs like this:
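Metabolically active cells were quantified by ATP-dependent luminescence (CellTiter-Glo, 15 min at room temperature) following 48 h treatment. Cells had been plated at 500-1,000 per well and settled for 5 h beforehand.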

The nature of experiment [19]: Identifying Small Molecule Inhibitors of Pancreatic Cancer Stem Cells (Panc1, Adherent) (AID 1259362). Also: potency is read from the fitted curve at half-maximal effect. The following applies: Potency: viability. In short, it runs like this:
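Endpoint: ATP-based luminescence, 48 h drug exposure. Bortezomib at 9.2 uM final as full-kill control; DMSO vehicle as negative control; activity normalized between vehicle and cell-free wells.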

Experiment [20] in a line: P-glycoprotein substrates identified in KB-3-1 adenocarcinoma cell line, qHTS therapeutic library screen (AID 1346986). Also: nearly all actives have a fitted effect of over 60% in size. In short, it runs like this: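 Viability read by CellTiter-Glo after 72 h compound exposure in dose-response of KB-3-1 and KB-8-5-11 (P-gp-high) cells. Hits needed AC50 < 10 uM, >50% maximum response and curve class -1.1 to -2.4. Cherry-picks retested ± tariquidar, including pcDNA/MDR-19 HEK-293 pair.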

From PubChem BioAssay (NCATS) come the findings set out here.

Several values for one entry are separate records, joined by “and”; a condition that tells them apart may be missing. Identical values can stand only once. Records with an inconclusive call do not appear. Activity calls are given as the source filed them. Unless noted, calls follow the shape of the dose curve; as a rule, active = well fitted curve in the direction sought with a large enough effect; inconclusive = small, poorly fitted or top-dose-only effect, or another doubt; inactive = no such curve, though single readings can be large; an effect the other way counts as inactive or inconclusive.

T1 sequence (P78324 whole entry, looked up, the tested form may be a part): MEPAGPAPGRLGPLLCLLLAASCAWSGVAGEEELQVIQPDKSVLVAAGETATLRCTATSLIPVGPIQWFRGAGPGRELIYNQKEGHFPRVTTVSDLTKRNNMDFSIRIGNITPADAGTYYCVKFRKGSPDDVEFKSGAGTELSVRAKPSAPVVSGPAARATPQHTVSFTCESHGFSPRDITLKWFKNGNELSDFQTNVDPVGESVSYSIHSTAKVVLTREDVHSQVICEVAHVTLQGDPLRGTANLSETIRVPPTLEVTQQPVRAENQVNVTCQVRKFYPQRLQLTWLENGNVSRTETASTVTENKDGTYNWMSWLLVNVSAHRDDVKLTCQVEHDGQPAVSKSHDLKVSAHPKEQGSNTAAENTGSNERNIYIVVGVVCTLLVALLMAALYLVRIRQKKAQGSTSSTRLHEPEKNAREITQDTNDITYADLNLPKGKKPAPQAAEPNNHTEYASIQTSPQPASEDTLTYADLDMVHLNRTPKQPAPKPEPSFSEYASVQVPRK
T1 sequence (Q08722 whole entry, looked up, the tested form may be a part): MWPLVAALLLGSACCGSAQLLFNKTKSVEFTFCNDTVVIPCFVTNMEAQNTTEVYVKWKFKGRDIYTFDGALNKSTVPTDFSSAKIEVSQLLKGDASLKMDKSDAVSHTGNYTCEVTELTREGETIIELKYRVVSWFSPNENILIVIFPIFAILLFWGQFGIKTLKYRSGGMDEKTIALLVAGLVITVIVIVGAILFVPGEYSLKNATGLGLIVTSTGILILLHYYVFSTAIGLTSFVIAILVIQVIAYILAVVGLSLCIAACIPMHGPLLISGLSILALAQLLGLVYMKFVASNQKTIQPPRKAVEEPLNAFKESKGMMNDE
Atrial natriuretic peptide receptor 1 (Homo sapiens), sequence (P16066 whole entry, looked up): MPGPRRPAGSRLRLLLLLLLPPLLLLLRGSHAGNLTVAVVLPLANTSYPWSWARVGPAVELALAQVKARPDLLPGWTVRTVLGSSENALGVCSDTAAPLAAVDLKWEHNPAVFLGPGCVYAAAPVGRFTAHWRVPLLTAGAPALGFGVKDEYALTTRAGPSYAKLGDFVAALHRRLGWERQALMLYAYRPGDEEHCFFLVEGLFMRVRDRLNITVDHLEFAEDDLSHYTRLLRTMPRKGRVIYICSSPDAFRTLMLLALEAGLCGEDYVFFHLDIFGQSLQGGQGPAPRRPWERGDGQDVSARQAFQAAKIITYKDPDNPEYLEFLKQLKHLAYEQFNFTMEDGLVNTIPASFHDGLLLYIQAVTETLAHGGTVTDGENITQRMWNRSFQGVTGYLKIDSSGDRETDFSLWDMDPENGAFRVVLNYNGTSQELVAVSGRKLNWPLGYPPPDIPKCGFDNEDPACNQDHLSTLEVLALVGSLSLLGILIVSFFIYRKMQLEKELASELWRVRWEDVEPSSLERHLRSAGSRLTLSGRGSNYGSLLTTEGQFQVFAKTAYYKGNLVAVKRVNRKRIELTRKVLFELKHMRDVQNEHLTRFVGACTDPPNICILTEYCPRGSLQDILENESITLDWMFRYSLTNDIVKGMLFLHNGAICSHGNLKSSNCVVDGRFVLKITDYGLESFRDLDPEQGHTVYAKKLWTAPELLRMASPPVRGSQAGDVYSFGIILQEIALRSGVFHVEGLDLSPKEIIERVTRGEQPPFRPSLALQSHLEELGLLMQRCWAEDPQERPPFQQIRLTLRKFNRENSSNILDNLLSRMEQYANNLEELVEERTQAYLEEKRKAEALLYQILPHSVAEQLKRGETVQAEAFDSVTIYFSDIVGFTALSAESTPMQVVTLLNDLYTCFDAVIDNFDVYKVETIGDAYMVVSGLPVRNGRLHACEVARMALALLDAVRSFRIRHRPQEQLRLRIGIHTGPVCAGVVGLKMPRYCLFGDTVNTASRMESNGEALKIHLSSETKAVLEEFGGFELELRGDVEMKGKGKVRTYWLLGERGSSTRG
Parathyroid hormone/parathyroid hormone-related peptide receptor (Homo sapiens), sequence (Q03431 whole entry, looked up): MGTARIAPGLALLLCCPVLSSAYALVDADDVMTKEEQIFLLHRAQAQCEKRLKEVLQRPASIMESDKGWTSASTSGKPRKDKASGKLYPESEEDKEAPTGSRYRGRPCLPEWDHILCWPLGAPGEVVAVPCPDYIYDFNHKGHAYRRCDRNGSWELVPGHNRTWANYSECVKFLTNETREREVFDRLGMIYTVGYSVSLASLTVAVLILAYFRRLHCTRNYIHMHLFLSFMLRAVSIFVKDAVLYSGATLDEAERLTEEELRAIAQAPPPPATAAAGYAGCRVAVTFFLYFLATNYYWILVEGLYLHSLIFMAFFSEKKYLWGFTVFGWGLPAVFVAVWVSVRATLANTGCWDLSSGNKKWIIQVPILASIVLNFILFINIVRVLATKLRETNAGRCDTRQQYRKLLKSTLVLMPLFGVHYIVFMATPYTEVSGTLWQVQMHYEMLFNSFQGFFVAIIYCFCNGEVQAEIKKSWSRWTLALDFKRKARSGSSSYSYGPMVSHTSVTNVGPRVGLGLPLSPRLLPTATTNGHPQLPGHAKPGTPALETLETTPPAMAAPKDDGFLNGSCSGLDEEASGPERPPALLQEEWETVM

Turning to `CCCN1CCC[C@@H]2Cc3[nH]ncc3C[C@H]21`, the Potency result in [1], in [2], in experiment [3], in experiment [4], in experiment [5] and in experiment [10] was “inactive” in each case. The Potency entry in [11], in experiment [12], in experiment [13], in experiment [14], in [15] and in experiment [16] was “inactive” each time. Also, in experiment [17], the Potency result is “inactive”. Further, the outcome in experiment [6], in [7], in experiment [8] and in experiment [9] was inactive.
As to `C=C(C)[C@H]1Cc2c(ccc3c2O[C@@H]2COc4cc(OC)c(OC)cc4[C@@H]2C3=O)O1`, the Potency in experiment [1] is 13 nM (active) and 2.64 µM (active); in experiment [2], 117 nM (active); in experiment [3], 135 nM (active); in experiment [4], 82.6 nM (active); in experiment [10] it was 1090 nM (active); in [11], 2.17 µM (active) and 708 nM (active). The Potency in experiment [12] was 3850 nM (active); in experiment [14], 1.67 µM (active) and 4.66 µM (active); in [15] it was 168 nM (active) and 296 nM (active); in experiment [16], 422 nM (active); in experiment [17], 106 nM (active) and 743 nM (active); in experiment [18], 299 nM (active) and 590 nM (active). Also, the Potency entry in experiment [5] is “inactive”. Further, the outcome in experiment [6], in [7] and in experiment [9] was inactive.
As for `NN=C(N)N`, the Potency result in experiment [1], in experiment [2], in experiment [3], in experiment [4], in [5] and in [10] was “inactive” throughout. The Potency result in experiment [11], in experiment [12], in experiment [13], in [14], in experiment [15] and in [16] was “inactive” throughout. Further, the Potency entry in experiment [17] and in experiment [18] was “inactive” in each case. Moreover, the outcome in experiment [6], in experiment [7], in experiment [8] and in experiment [9] was inactive.
Turning to `Cc1sc2c(c1C)C(c1ccc(Cl)cc1)=N[C@@H](CC(=O)OC(C)(C)C)c1nnc(C)n1-2`, the Potency was 4180 nM (active) in [19]; 469 nM (active) in experiment [1]; 2.43 µM (active) in experiment [11]; 1090 nM (active) in experiment [12]; 385 nM (active) in experiment [13]; 2640 nM (active) in [16]. Moreover, the Potency in experiment [17] was 469 nM (active).
`C[C@@H]1[C@@H](CC(C[C@H]2O[C@@H]3O[C@]4(C)CC[C@@H]5[C@H](C)CC[C@@H]([C@H]2C)[C@@]35OO4)C[S+](=O)([O-])c2ccc(COC(=O)N(C)C)cc2)O[C@@H]2O[C@]3(C)CC[C@H]4[C@H](C)CC[C@@H]1[C@@]24OO3` (stereo not given in full): the Potency is 37.2 nM (active) in [19] and 372 nM (active) in experiment [18]. For the same compound, the Potency entry in experiment [12] and in [13] was “inactive” each time.
For the compound `COC1(CS(=O)c2ccccc2)CCN(CCc2c[nH]c3ccc(F)cc23)CC1` (stereo not given), the Potency entry in experiment [19], in experiment [1], in [5], in experiment [10], in experiment [11] and in [12] was “inactive” each time. Also, the Potency result in experiment [13], in experiment [14], in experiment [15], in [17] and in experiment [18] was “inactive” in each case.
With `O=C(O)P(=O)(O)O`, the Potency result in experiment [20], in experiment [1], in [10], in experiment [11], in [12] and in [13] was “inactive” throughout.
For `CC(C)=CCOc1c2occc2cc2ccc(=O)oc12`, the Potency result in experiment [1], in experiment [2], in experiment [3], in [4], in experiment [5] and in experiment [10] was “inactive” each time. The Potency entry in [11], in experiment [12], in experiment [13], in [14], in [15] and in [17] was “inactive” throughout. Also, in experiment [18], the Potency entry is “inactive”. Moreover, the result in [6], in experiment [8] and in experiment [9] was inactive.
Take `Cc1cc(SCc2sc(-c3ccc(C(F)(F)F)c(F)c3)nc2C)ccc1OCC(=O)O`: the Potency result in experiment [20], in [1], in experiment [5], in [10], in [11] and in [12] was “inactive” in each case. The Potency result in [13], in [14], in experiment [15] and in experiment [17] was “inactive” in each case.
